Test results reported in the supplement of paper PMC10849652.
Targets with a hit are over-represented here; the source holds about 7,900 in all. About 0.6% of all pairs of compound and target were hits.

Assays:
Experiment in all cases: log2 fold change, soluble protein after heating vs DMSO (PISA); higher = thermal stabilisation; K562 cells, 10 uM, 30 min; active = over 0.2 and 3.5 SD of the protein, either way, in both replicates (recomputed)
[1] = compound: CN1CCN(CCOc2cc(OC3CCOCC3)c3c(Nc4c(Cl)ccc5c4OCO5)ncnc3c2)CC1 [saracatinib]
Outline: (§1)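 K562 cells at 2×10^6 cells/mL were treated with 10 μM compound for 30 min. Aliquots were heated for 3 min across 48°C-58°C, pooled, and extracted in PBS with 0.5% NP-40 at 4°C; soluble protein was the supernatant after 21,000xg for 90 min. Soluble protein was quantified by TMTpro 16plex LC-MS/MS with channel sums equalised, and reported as log2 fold change in thermal stability against DMSO controls, with values from duplicates.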

[2] = compound: CN1CCN(c2nc(C3=C(c4c[nH]c5ccccc45)C(=O)NC3=O)c3ccccc3n2)CC1 [sotrastaurin]
Outline: as §1

[3] = compound: CN1CC[C@H](c2c(O)cc(O)c3c(=O)cc(-c4ccccc4Cl)oc23)[C@H](O)C1 [alvocidib]
Outline: as §1

[4] = compound: CN1CCc2c(c3ccccc3n2Cc2ccc(C(=O)NO)cc2)C1 [Tubastatin A]
Outline: as §1

[5] = compound: CNC(=O)C1=CC=CC=C1NC2=NC(=NC=C2Cl)NC3=C(C=C(C=C3)N4CCOCC4)OC
Outline: as §1

[6] = compound: CNC(=O)c1ccc(Nc2ncc(C(F)(F)F)c(NCc3nccnc3N(C)S(C)(=O)=O)n2)cc1 [defactinib]
Outline: as §1

[7] = compound: CNCc1ccc(-c2[nH]c3cc(F)cc4c3c2CCNC4=O)cc1 [rucaparib]
Outline: as §1

[8] = compound: CNc1nc(-c2ccc3c(N)n[nH]c3c2)cc(N2C[C@@H](C(=O)NC3CCCCC3)CC[C@H]2C)n1
Outline: as §1

[9] = compound: COC(=O)N[C@@H](C)CNc1nccc(-c2cn(C(C)C)nc2-c2cc(Cl)cc(NS(C)(=O)=O)c2F)n1 [encorafenib]
Outline: as §1

[10] = compound: COC(=O)[C@H](CCSC)NC(=O)C1=C(C=C(C=C1)NC[C@H](CS)N)C2=CC=CC=C2
Outline: as §1

[11] = compound: COC1=CC=C(C=C1)CN2C=CC3=C2C=C(C=C3)C(=O)NO
Outline: as §1

[12] = compound: CON(C)C(=O)N1N=C(c2cc(F)ccc2F)S[C@@]1(CCCN)c1ccccc1 [filanesib]
Outline: as §1

[13] = compound: CO[C@H]1C[C@@H]2CC[C@@H](C)[C@@](O)(O2)C(=O)C(=O)N2CCCC[C@H]2C(=O)O[C@H]([C@H](C)C[C@@H]2CC[C@H](n3cnnn3)[C@H](OC)C2)CC(=O)[C@H](C)/C=C(\C)[C@@H](O)[C@@H](OC)C(=O)[C@H](C)C[C@H](C)/C=C/C=C/C=C/1C [zotarolimus]
Outline: as §1

[14] = compound: COc1cc(C(=O)O)ccc1NC(=O)[C@@H]1N[C@@H](CC(C)(C)C)[C@](C#N)(c2ccc(Cl)cc2F)[C@H]1c1cccc(Cl)c1F [idasanutlin]
Outline: as §1

[15] = compound: COc1cc(Nc2ncc3c(n2)-c2ccc(Cl)cc2C(c2c(F)cccc2OC)=NC3)ccc1C(=O)O [alisertib]
Outline: as §1

[16] = compound: COc1cc2nc(-c3cc(F)ccc3O)nc(N[C@@H]3CNC[C@H]3C(C)(C)O)c2cc1OC
Outline: as §1

[17] = compound: COc1cc2ncnc(Nc3ccc(F)c(Cl)c3)c2cc1OCCCN1CCOCC1 [gefitinib]
Outline: as §1

[18] = compound: COc1cccc2cc(-c3nc([C@H]4CC[C@H](C(=O)O)CC4)n4ncnc(N)c34)[nH]c12
Outline: as §1

[19] = compound: CS(=O)(=O)CCNCc1ccc(-c2ccc3ncnc(Nc4ccc(OCc5cccc(F)c5)c(Cl)c4)c3c2)o1 [lapatinib]
Outline: as §1

[20] = compound: CS(=O)(=O)N1CCN(Cc2cc3nc(-c4cccc5[nH]ncc45)nc(N4CCOCC4)c3s2)CC1 [pictilisib]
Outline: as §1

Measured: log2 fold change

ADD2 (UniProt P35612)
Sequence of UniProt P35612 (P35612 whole entry, looked up): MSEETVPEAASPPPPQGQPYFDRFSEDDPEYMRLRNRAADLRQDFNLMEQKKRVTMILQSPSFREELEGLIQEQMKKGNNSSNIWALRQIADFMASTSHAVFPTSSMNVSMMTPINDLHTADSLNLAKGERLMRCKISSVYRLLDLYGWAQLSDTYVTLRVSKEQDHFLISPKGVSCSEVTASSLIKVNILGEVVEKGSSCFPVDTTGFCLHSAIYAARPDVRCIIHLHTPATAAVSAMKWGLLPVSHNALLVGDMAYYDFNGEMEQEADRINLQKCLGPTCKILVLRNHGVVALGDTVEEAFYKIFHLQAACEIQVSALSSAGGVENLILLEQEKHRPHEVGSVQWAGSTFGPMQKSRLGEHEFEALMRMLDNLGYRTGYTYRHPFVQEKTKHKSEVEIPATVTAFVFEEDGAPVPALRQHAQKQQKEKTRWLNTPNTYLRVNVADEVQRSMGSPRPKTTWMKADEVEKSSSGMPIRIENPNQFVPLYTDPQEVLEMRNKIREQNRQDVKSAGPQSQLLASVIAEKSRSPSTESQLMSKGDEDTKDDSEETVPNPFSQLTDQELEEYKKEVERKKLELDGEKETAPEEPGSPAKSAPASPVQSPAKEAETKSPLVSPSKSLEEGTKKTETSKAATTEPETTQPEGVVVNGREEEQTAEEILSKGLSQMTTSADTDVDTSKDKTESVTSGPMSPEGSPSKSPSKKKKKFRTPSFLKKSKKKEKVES
inactive: [1] 0.049 | [2] -0.004 | [3] -0.031 | [4] -0.025 | [5] -0.033 | [6] -0.051 | [7] -0.012 | [8] 0.001 | [9] -0.025 | [10] -0.003 | [11] 0.047 | [12] 0.015 | [13] -0.011 | [14] 0.009 | [15] -0.081 | [16] 0.065 | [17] 0.003 | [18] 0.02 | [19] -0.026 | [20] 0.009

ARL6IP6 (UniProt Q8N6S5)
inactive: [1] 0.192 | [2] 0.005 | [3] -0.082 | [4] -0.014 | [5] -0.099 | [6] -0.053 | [7] 0.009 | [8] 0.004 | [9] 0.015 | [10] -0.035 | [11] -0.113 | [12] -0.014 | [13] -0.03 | [14] -0.088 | [15] 0.004 | [16] -0.042 | [17] -0.021 | [18] 0.036 | [19] 0.004 | [20] 0.005

ACP1 (UniProt P24666)
Sequence of UniProt P24666 (P24666 whole entry, looked up): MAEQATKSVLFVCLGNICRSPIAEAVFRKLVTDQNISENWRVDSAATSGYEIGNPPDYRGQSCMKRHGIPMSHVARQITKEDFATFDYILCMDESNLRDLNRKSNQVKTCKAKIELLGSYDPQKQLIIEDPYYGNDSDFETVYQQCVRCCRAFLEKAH
inactive: [1] -0.031 | [2] -0.054 | [3] -0.111 | [4] 0.141 | [5] -0.1 | [6] -0.044 | [7] 0.12 | [8] 0.123 | [9] 0.035 | [10] -0.111 | [11] 0.008 | [12] -0.047 | [13] -0.039 | [14] -0.078 | [15] 0.029 | [16] 0.056 | [17] 0.003 | [18] -0.086 | [19] -0.073 | [20] -0.062

ARMC8 (UniProt Q8IUR7)
inactive: [1] -0.05 | [2] -0.07 | [3] -0.049 | [4] 0.009 | [5] 0.016 | [6] -0.005 | [7] 0.017 | [8] 0.228 | [9] 0.026 | [10] -0.031 | [11] 0.056 | [12] 0.048 | [13] 0 | [14] -0.016 | [15] -0.08 | [16] -0.014 | [17] -0.029 | [18] -0.016 | [19] 0.046 | [20] 0.005

ALDH1B1 (UniProt P30837)
inactive: [1] -0.015 | [2] 0.001 | [3] -0.093 | [4] 0.014 | [5] 0.002 | [6] -0.055 | [7] -0.015 | [8] 0.062 | [9] 0.013 | [10] -0.042 | [11] 0.051 | [12] -0.1 | [13] 0.029 | [14] -0.122 | [15] -0.045 | [16] -0.009 | [17] 0.091 | [18] 0.075 | [19] -0.003 | [20] 0.062

ASH2L (UniProt Q9UBL3)
Sequence of UniProt Q9UBL3 (Q9UBL3 whole entry, looked up): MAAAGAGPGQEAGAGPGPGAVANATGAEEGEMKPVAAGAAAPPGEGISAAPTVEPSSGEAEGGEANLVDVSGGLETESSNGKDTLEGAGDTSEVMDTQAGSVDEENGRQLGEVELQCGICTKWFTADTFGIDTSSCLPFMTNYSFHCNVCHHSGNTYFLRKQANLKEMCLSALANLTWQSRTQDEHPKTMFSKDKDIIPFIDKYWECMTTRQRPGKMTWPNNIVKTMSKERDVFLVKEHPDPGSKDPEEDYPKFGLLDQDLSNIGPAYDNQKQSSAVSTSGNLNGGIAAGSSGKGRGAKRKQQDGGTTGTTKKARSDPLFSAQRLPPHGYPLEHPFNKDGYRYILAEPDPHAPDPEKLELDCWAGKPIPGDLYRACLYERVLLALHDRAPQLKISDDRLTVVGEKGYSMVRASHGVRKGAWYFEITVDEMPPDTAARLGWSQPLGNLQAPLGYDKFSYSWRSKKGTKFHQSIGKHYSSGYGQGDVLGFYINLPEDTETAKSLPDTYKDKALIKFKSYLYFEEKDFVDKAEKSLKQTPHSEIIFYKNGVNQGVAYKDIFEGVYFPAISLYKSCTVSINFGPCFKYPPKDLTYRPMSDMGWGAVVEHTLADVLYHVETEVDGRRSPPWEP
inactive: [1] 0.023 | [2] -0.025 | [3] -0.035 | [4] 0.052 | [5] 0.023 | [6] -0.12 | [7] 0.012 | [8] -0.036 | [9] 0.037 | [10] -0.009 | [11] 0.019 | [12] 0.044 | [13] 0.096 | [14] 0.021 | [15] -0.034 | [16] 0.035 | [17] 0.004 | [18] -0.014 | [19] -0.011 | [20] 0.039

ADH5 (UniProt P11766)
Sequence of UniProt P11766 (P11766 whole entry, looked up): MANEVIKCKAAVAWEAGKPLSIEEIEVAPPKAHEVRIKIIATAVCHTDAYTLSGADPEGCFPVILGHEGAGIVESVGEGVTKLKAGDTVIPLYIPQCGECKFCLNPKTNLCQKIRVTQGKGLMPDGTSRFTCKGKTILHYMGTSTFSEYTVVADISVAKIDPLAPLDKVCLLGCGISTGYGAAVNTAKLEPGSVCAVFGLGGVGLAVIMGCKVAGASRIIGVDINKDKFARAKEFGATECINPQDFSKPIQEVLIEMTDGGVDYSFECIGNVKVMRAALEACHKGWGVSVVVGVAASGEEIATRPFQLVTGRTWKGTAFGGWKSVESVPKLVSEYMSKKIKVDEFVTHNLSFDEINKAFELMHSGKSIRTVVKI
inactive: [1] 0.04 | [2] 0.03 | [3] 0.011 | [4] -0.025 | [5] -0.025 | [6] -0.014 | [7] -0.066 | [8] -0.025 | [9] -0.006 | [10] 0.002 | [11] -0.002 | [12] -0.053 | [13] 0.008 | [14] -0.037 | [15] -0.039 | [16] 0.011 | [17] -0.007 | [18] 0.058 | [19] -0.03 | [20] 0

BST2 (UniProt Q10589)
inactive: [1] 0.003 | [2] -0.097 | [3] -0.005 | [4] -0.055 | [5] -0.063 | [6] 0.03 | [7] -0.008 | [8] -0.07 | [9] 0 | [10] 0.012 | [11] -0.064 | [12] -0.05 | [13] 0.041 | [14] -0.044 | [15] -0.059 | [16] -0.028 | [17] -0.022 | [18] 0.007 | [19] 0.038 | [20] 0.036

ARF4 (UniProt P18085)
Sequence of UniProt P18085 (P18085 whole entry, looked up): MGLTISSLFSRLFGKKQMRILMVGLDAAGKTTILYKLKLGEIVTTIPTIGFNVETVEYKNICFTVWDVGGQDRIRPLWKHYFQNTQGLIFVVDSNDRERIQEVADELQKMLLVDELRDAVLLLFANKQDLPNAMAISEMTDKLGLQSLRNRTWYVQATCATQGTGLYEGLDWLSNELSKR
inactive: [1] 0.052 | [2] 0.028 | [3] -0.005 | [4] 0.011 | [5] 0.028 | [6] -0.005 | [7] -0.051 | [8] -0.004 | [9] 0 | [10] -0.032 | [11] 0.007 | [12] -0.061 | [13] 0.006 | [14] -0.153 | [15] -0.023 | [16] 0.17 | [17] -0.005 | [18] 0.019 | [19] 0.037 | [20] 0.035

AKT2 (UniProt P31751)
inactive: [1] -0.012 | [2] -0.068 | [3] -0.005 | [4] 0.01 | [5] 0.042 | [6] -0.009 | [7] -0.058 | [8] -0.102 | [9] 0.015 | [10] 0.013 | [11] 0.008 | [12] -0.056 | [13] -0.01 | [14] -0.121 | [15] -0.041 | [16] 0.008 | [17] -0.012 | [18] -0.231 | [19] 0.04 | [20] 0.044

BLOC1S3 (UniProt Q6QNY0)
Sequence of UniProt Q6QNY0 (Q6QNY0 whole entry, looked up): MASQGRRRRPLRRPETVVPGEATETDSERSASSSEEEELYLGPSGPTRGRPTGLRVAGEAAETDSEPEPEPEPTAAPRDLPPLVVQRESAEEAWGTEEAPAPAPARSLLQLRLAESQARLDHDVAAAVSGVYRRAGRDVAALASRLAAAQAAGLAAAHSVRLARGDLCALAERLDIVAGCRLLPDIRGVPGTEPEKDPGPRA
inactive: [1] 0.049 | [2] 0.034 | [3] 0.015 | [4] -0.064 | [5] -0.05 | [6] -0.044 | [7] -0.047 | [8] -0.031 | [9] -0.035 | [10] 0.028 | [11] -0.013 | [12] -0.066 | [13] -0.014 | [14] -0.149 | [15] 0.005 | [16] -0.018 | [17] 0.048 | [18] 0.058 | [19] -0.007 | [20] 0.126

B4GALT1 (UniProt P15291)
inactive: [1] -0.017 | [2] -0.07 | [3] -0.117 | [4] 0.063 | [5] 0.023 | [6] 0.066 | [7] 0.013 | [8] -0.041 | [9] 0.032 | [10] -0.084 | [11] -0.04 | [12] 0.014 | [13] 0.067 | [14] 0 | [15] 0.051 | [16] -0.037 | [17] 0.022 | [18] 0.021 | [19] 0.042 | [20] 0.128

ACACB (UniProt O00763)
Sequence of UniProt O00763 (O00763 whole entry, looked up): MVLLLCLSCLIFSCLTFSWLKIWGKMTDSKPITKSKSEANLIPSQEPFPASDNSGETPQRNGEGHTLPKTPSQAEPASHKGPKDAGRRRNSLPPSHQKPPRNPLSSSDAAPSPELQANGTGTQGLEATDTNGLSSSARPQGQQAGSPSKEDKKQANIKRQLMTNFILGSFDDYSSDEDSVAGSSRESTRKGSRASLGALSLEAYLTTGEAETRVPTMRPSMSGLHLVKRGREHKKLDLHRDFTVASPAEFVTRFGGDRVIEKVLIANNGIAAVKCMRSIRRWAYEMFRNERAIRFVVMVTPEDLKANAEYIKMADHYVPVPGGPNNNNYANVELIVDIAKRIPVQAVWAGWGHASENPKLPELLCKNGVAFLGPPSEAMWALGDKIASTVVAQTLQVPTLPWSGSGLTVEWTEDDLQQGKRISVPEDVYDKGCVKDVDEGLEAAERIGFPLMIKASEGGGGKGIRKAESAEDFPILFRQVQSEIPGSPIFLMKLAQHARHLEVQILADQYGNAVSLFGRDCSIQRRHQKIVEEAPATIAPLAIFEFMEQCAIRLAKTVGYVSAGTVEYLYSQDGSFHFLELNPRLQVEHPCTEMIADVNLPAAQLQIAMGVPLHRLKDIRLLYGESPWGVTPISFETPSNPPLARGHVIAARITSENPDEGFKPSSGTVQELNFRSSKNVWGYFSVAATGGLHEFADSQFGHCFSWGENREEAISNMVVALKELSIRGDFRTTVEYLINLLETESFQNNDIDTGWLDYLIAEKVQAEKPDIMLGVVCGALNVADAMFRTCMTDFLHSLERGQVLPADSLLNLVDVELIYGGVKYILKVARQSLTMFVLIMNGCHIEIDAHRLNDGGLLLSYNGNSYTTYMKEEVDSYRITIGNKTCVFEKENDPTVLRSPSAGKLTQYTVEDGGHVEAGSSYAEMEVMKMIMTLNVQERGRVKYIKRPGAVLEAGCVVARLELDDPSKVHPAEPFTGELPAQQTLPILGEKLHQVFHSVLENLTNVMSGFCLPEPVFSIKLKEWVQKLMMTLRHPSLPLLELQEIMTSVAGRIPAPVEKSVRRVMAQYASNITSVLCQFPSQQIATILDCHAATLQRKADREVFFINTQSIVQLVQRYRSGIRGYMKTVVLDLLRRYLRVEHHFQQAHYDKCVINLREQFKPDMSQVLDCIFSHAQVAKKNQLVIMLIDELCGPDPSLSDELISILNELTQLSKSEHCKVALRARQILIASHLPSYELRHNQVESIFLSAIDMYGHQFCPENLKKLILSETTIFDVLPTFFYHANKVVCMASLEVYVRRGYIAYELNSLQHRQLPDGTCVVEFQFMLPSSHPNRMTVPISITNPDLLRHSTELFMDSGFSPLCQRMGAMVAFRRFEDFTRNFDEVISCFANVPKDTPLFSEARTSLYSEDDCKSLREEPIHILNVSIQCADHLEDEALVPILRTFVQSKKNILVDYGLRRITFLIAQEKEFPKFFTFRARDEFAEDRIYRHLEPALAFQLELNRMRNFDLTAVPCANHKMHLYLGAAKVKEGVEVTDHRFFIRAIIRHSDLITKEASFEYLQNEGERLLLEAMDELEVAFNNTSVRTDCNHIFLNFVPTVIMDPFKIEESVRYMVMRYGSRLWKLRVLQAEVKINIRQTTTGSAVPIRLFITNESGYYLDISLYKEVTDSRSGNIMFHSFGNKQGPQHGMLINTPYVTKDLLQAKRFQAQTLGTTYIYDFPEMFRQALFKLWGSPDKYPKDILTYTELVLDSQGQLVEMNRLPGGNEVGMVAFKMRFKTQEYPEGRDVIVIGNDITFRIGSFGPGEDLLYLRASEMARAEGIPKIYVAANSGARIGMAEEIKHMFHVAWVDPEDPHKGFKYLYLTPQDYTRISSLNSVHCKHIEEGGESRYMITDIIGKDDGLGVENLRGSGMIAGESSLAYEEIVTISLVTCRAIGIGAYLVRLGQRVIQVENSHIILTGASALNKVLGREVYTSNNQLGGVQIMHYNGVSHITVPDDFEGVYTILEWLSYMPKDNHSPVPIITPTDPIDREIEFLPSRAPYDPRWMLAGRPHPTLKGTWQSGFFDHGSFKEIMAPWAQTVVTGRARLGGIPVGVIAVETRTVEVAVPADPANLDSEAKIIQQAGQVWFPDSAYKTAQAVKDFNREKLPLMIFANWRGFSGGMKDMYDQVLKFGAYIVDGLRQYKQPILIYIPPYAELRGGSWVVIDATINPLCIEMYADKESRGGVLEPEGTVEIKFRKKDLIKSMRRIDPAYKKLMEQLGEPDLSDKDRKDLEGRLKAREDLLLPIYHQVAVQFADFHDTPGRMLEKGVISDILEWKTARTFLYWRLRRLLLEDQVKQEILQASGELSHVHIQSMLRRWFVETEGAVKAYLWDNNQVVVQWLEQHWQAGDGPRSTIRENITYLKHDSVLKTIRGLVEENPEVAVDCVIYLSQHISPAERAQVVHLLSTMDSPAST
inactive: [1] -0.166 | [2] -0.383 | [3] 0.033 | [4] 0.087 | [5] -0.083 | [6] 0.016 | [7] 0.291 | [8] 0.228 | [9] 0.089 | [10] -0.137 | [11] -0.019 | [12] 0.258 | [13] 0.132 | [14] -0.042 | [15] -0.168 | [16] 0.039 | [17] -0.02 | [18] -0.371 | [19] 0.068 | [20] 0.038

ARL3 (UniProt P36405)
Sequence of UniProt P36405 (P36405 whole entry, looked up): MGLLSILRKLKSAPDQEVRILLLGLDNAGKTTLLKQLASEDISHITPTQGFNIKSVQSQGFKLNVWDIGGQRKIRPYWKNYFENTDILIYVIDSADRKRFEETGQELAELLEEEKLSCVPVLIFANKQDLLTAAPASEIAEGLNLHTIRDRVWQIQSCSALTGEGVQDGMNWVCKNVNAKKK
inactive: [1] 0.021 | [2] -0.008 | [3] -0.01 | [4] -0.012 | [5] -0.025 | [6] -0.025 | [7] -0.033 | [8] -0.035 | [9] -0.022 | [10] 0.022 | [11] 0 | [12] -0.017 | [13] -0.006 | [14] -0.062 | [15] -0.076 | [16] -0.007 | [17] -0.018 | [18] 0.047 | [19] -0.03 | [20] 0.031

ADRM1 (UniProt Q16186)
inactive: [1] -0.086 | [2] -0.091 | [3] 0.042 | [4] 0.18 | [5] -0.067 | [6] 0.087 | [7] -0.022 | [8] 0.111 | [9] 0.108 | [10] 0.017 | [11] 0.088 | [12] 0.008 | [13] 0.057 | [14] -0.073 | [15] -0.031 | [16] -0.029 | [17] -0.055 | [18] -0.045 | [19] 0.022 | [20] -0.013

AGRN (UniProt O00468)
inactive: [1] 0.062 | [2] 0.065 | [3] -0.009 | [4] -0.01 | [5] 0 | [6] -0.119 | [7] 0.032 | [8] -0.164 | [9] 0.034 | [10] 0.014 | [11] -0.068 | [12] 0.014 | [13] -0.001 | [14] -0.005 | [15] -0.043 | [16] -0.071 | [17] 0.118 | [18] 0.037 | [19] 0.018 | [20] 0.055
